Inconclusive results are not listed. The source made the active and inactive calls. Rule for the calls: active = hit-call score of the fitted dose curve at least 0.9, where 1 is the maximum; inconclusive = response in the unintended direction; inactive = score below 0.9.
Key:
[1] = molecular target: human CYP1A2, CYP1A2 (gene 1544) (UniProt P05177); test: NVS_ADME_hCYP1A2: NovaScreen (NVS) CYP450-related Enzyme Activity (ADME) Assay for human CYP1A2 (AID 2283102)
Outline: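 Cell-free recombinant human CYP1A2 expressed in insect cells, with fluorogenic substrate; fluorescence intensity read 0.5 h after dosing. Loss of signal relative to acetonitrile baseline scored. Primary screen in duplicate at 10 uM; actives retested in concentration series.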

[2] = molecular target: rat CYP2C11, Cyp2c11 (gene 29277) (UniProt P08683); test: NVS_ADME_rCYP2C11: NovaScreen (NVS) CYP450-related Enzyme Activity (ADME) Assay for rat CYP2C11 (AID 2283118)
Outline: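 Cell-free recombinant rat enzyme with fluorescent substrate; readout 0.33 h after dosing, loss of signal versus acetonitrile control. Initial duplicate single-point at 10 uM; actives rerun in concentration series.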

[3] = molecular target: human Esterase Plasma (ES), BCHE (gene 590) (UniProt P06276); test: NVS_ENZ_hES: NovaScreen (NVS) Enzymatic Assay for human Esterase Plasma (ES) (AID 2283157)
Method: NVS_ENZ_hES is a biochemical, single-readout assay that uses extracted gene-proteins from Human plasma in a cell-free assay. Measurements were taken 0.25 hour after chemical dosing in a 96-well plate.NVS_ENZ_hES is one of one assay component(s) measured or calculated from the NVS_ENZ_hES assay. It is designed to make measurements of enzyme activity, a form of enzyme reporter, as detected with absorbance signals by Colorimetric technology.Data from the assay component NVS_ENZ_hES was analyzed into 1 assay endpoint. This assay endpoint, NVS_ENZ_hES, was analyzed in the positive analysis fitting direction relative to DMSO as the negative control and baseline of activity. […] Furthermore, this assay endpoint can be referred to as a primary readout, because this assay has produced multiple assay endpoints where this one serves a enzymatic activity function. […]
Binding assays used specific radioligands (tritiated, iodinated) with non-radioactive competitive displacement ligands in agonist or antagonist protocols (as indicated) and various reference compounds and inhibitors to titrate specific binding to receptors and transporters. Most enzyme assays (CYPs, kinases, phosphatases, proteases, HDACs) used recombinant protein and specific substrates (fluorescence mostly, some colorimetric and radioactive) and inhibitors, followed by a biochemical separation of substrate and product. […]

human Esterase Plasma (ES), BCHE (gene 590), sequence (P06276 whole entry, looked up): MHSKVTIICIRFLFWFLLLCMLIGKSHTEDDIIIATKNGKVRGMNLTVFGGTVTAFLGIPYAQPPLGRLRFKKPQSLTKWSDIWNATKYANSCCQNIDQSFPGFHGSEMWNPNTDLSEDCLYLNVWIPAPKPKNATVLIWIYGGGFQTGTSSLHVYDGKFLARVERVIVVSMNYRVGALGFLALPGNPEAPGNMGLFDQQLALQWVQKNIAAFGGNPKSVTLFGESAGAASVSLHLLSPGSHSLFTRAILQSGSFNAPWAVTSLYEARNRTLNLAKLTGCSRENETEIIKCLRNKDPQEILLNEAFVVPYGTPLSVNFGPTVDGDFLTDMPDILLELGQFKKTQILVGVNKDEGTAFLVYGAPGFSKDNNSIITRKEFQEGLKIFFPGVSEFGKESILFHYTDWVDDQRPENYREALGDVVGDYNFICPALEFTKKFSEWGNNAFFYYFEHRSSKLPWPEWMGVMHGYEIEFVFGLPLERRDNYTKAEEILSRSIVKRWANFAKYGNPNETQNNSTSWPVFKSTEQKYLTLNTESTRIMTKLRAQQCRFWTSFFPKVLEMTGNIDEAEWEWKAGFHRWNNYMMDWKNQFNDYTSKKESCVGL
human CYP1A2, CYP1A2 (gene 1544), sequence (P05177 whole entry, looked up): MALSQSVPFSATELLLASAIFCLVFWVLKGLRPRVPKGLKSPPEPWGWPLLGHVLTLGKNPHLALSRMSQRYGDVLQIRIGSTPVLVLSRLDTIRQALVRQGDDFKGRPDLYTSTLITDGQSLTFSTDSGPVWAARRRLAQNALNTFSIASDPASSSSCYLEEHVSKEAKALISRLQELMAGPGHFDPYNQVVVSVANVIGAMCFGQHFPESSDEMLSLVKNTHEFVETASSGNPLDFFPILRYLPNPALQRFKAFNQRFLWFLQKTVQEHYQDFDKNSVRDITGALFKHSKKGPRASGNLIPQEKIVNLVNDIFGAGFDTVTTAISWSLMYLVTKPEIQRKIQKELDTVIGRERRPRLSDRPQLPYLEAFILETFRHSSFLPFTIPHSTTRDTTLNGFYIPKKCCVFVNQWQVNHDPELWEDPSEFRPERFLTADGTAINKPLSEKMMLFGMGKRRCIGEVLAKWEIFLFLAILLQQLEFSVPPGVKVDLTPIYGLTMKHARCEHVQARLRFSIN
rat CYP2C11, Cyp2c11 (gene 29277), sequence (P08683 whole entry, looked up): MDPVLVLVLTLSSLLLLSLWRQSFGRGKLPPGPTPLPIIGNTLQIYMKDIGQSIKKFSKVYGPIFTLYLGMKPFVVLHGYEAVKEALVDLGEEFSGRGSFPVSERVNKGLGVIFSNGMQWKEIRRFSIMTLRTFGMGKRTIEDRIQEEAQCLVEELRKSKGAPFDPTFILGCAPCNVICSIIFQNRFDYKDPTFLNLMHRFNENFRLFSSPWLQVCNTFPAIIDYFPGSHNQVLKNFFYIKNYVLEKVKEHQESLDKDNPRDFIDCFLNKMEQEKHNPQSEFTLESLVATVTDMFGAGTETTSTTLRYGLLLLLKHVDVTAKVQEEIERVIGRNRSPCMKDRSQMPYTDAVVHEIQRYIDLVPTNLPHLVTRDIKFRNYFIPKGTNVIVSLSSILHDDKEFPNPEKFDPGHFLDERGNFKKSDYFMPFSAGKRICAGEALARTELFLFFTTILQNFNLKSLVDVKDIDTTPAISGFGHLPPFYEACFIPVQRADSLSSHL

For `Cc1ccc([N+](=O)[O-])cc1N`, the outcome [1] was “inactive”.
`CCOC(=O)C1=NOC(c2ccccc2)(c2ccccc2)C1` was tested, and the outcome [2] was “inactive”.
`Fc1ccc(Br)cc1` was tested, and the outcome [3] was “inactive”.
With `CC(C)[N+](C)(CCOC(=O)C1c2ccccc2Oc2ccccc21)C(C)C` the AC50 [3] was 2020 nM (active).

From PubChem BioAssay (EPA / NIEHS)
